Common to all, as to experiment: NCI-60 one-dose screen, 48 h (100 = growth as untreated, 0 = no growth, -100 = all killed)
Holding throughout (conditions): 10 µM unless noted

Experiment [1] has as its system HCT-15 colon.
The test system of experiment [2] is HT29 colon.
For experiment [3], the system named is SNB-75 CNS.
The subject of experiment [4] is SNB-19 CNS.
Experiment [5] relates to U251 CNS.
Experiment [6] concerns PC-3 prostate.
Experiment [7] deals with UACC-62 melanoma.
The subject of experiment [8] is LOX IMVI melanoma.
The test system of experiment [9] is SK-MEL-28 melanoma.

The panel holds about 83,000 compounds, 20% with a hit somewhere; the sample as a whole holds those more often.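 Cells were grown in 96-well plates and exposed to the test compound at a single concentration for 48 hours; results are reported as percent growth, with values below 10 considered active.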 A number with no mark means an inactive call. Active and inactive are the calls of the source.

As for `O=c1cc(/C(=C2/C=CC=N2)c2ccc[nH]2)c2cc(Cl)ccc2o1`, the growth in experiment [1] is 35.1%; in experiment [2], 47.9%; in experiment [3], 24.6%; in experiment [4] it was 25.7%; in experiment [5], 14.4%; in experiment [6], 38.9%. Also, the growth was 42.9% in experiment [7], 34.3% in experiment [8] and 61.8% in experiment [9].

As for `C=CC(COC(c1ccccc1)(c1ccccc1)c1ccccc1)N(CC)CC` (stereo unspecified), the growth was 16.7% in experiment [1]; 14.6% in experiment [2]; 73% in experiment [3]; 82.1% in experiment [4]; 52.5% in experiment [5]; 47.9% in [6]. Also, the growth is 44.8% in experiment [7], 49.5% in [8] and 59.4% in [9].

On to `CC1=C[C@H]2c3c(c(O)c(O)c4oc5c(C)cccc5c(=O)c34)[C@H](c3cc(O)c(O)c4oc5c(C)cccc5c(=O)c34)[C@H]2C(C)(C)C1`, for which the growth was 12.5% in experiment [1]; 21% in experiment [2]; -25.7% (active) in experiment [3]; 15.2% in experiment [4]; 11.3% in [5]; 10.1% in [6]. Moreover, the results for the growth in [7], in experiment [8] and in experiment [9] were -43% (active), -85.8% (active) and 26.6%, respectively.

For the compound `Cc1cc(N[C@@H]2CCC[C@H](Nc3ccnc4cc(Cl)ccc34)C2)nc(N2CCCCCC2)n1`, the growth in experiment [1] was -73.2% (active); in [2], -59.9% (active); in [3], -83.7% (active); in [4], -22.2% (active); in experiment [5], -92.6% (active); in [6], -67.7% (active). In addition, the growth in experiment [7] is -90.2% (active); in [8], -86.3% (active); in experiment [9], -80.3% (active).

In the case of `O=c1ccccc(-c2ccc(Br)cc2)c1O`, the growth is 26.3% in experiment [1]; 21.9% in [2]; 31.4% in [3]; 13% in experiment [4]; 9.54% (active) in experiment [5]; 29.5% in experiment [6]. For the same compound, the values for the growth in experiment [7], in [8] and in [9] were -49.3% (active), 4.54% (active) and 23.2%, respectively.

Turning to `Cc1nn(-c2cc(=O)[nH]c3ccc(Cl)cc23)c(N)c1C#N`, the growth was 103% in experiment [1]; 110% in experiment [2]; 61.2% in experiment [3]; 108% in experiment [4]; 102% in [5]; 95.6% in [6]. For the same compound, the growth in experiment [7] is 98.8%; in experiment [8] it was 92.9%; in [9], 115%.

Regarding `O=C1c2ccccc2OC=C(c2ccccc2)N1CCCCNc1ccc(S(=O)(=O)Nc2ncccn2)cc1`, the growth was 96.1% in [1]; 100% in experiment [2]; 80% in experiment [3]; 101% in experiment [4]; 91.1% in experiment [5]; 76.4% in experiment [6]. Also, the growth is 86.8% in [7], 92.7% in [8] and 108% in experiment [9].

On to `COC[C@H](C)n1c(C2CCOCC2)nc2cnc3cc(-c4c(C)noc4C)c(OC)cc3c21`, for which the growth in [1] was 34.6%; in [2], 23.4%; in [3] it was 31.2%; in experiment [4], 64.8%; in experiment [5], 54.1%; in experiment [6], 44.8%. In addition, the growth in experiment [7] is 31.7%; in experiment [8], 27%; in experiment [9] it was 59%.

With `Nc1nc2ncc(CCNc3ccc(C(=O)O)cc3)nc2c(=O)[nH]1`, the growth was 102% in experiment [1]; 97.5% in experiment [2]; 110% in experiment [3]; 111% in experiment [4]; 109% in [5]; 92.4% in experiment [6]. Moreover, the growth in experiment [7] is 111%; in experiment [8], 102%; in experiment [9], 118%.

With `CCc1nnc(CNc2ccc(Cl)cc2)o1`, the growth in experiment [1] was 100%; in experiment [2], 95.1%; in experiment [3], 82.7%; in experiment [4], 106%; in [5] it was 98.2%; in experiment [6], 95.1%. Moreover, the values for the growth in [7], in experiment [8] and in experiment [9] were 93.7%, 91.2% and 100%, respectively.

`O=C(Nc1ccc(Cl)cc1)c1cc2cc(F)ccc2cc1O`: the growth in [1] was 13.1%; in experiment [2], 72.5%; in experiment [3] it was 18.7%; in experiment [4], 21.3%; in experiment [5] it was 5.79% (active); in experiment [6] it was 9.4% (active). In addition, the growth is 10.9% in experiment [7], 17.8% in [8] and 12.1% in experiment [9].

For the compound `COc1cc(-c2nn(-c3ccc(Br)cc3)cc2C(=O)O)ccc1O`, the growth is 103% in experiment [1]; 101% in experiment [2]; 92.2% in experiment [3]; 103% in experiment [4]; 109% in experiment [5]; 97.2% in experiment [6]. The growth in experiment [7] was 109%; in [8], 102%; in experiment [9] it was 119%.

For `Cn1nc(N)c2cc([C@@H]3Nc4ccc5[nH]ncc5c4[C@H]4C5CCC(C5)[C@@H]34)ccc21` (stereo partly specified), the growth is 17.9% in [1]; 11.6% in [2]; -17.9% (active) in [3]; 29.5% in experiment [4]; 21.1% in experiment [5]; 17.4% in experiment [6]. The growth in experiment [7] is 32.1%; in experiment [8], 38.8%; in experiment [9], 53.2%.

Turning to `O=C(O)c1ccc(N=CC(=O)c2ccc(-c3ccccc3)cc2)cc1`, the growth in experiment [1] is 113%; in [2], 103%; in [3], 109%; in [4], 101%; in [5], 98.5%; in [6] it was 86.2%. The growth is 93.5% in experiment [7], 101% in [8] and 101% in experiment [9].

Source of the values: PubChem BioAssay (NCI).
